From PubChem BioAssay
For some of these results: Potency and affinity values are given separately. Activity calls are given as the source filed them. Unless noted, how the calls were made is not given here.

What was measured:
[1] = antimalarial activity against Dd2 strain (AID 2302;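 active means growth inhibition above 50% at the single 2 µM test dose, taken to imply half-maximal potency below 2 µM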;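 further: 0% = DMSO untreated growth and 100% = chloroquine plus artemisinin killed control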); conditions: P. falciparum Dd2 in RBCs, LDH growth readout, 72 h; at 2 µM; active compounds read high
[2] = HepG2 cytotoxicity, primary screen, cytotoxicity control for P. falciparum antimalarial project, cell-based, ATP luminescence (AID 2303;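 active means inhibition above 50%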;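 further: 0% = DMSO wells and 100% = digitonin-killed cells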); conditions: HepG2 viability, 24-48 h, at 10 µM, active compounds read high
[3] = target: L-lactate dehydrogenase (Plasmodium falciparum (isolate CDC / Honduras)) (UniProt Q27743); experiment: PfLDH activity inhibition – cell lysate, 3D7 strain, counter-screen for P. falciparum growth inhibition project (AID 2304);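 further: 0% = vehicle and 100% = reference inhibitor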; conditions: P. falciparum 3D7 crude extract, LDH APAD/NBT absorbance; at 2 µM; active compounds read high
L-lactate dehydrogenase (Plasmodium falciparum (isolate CDC / Honduras)), sequence (Q27743 whole entry, looked up): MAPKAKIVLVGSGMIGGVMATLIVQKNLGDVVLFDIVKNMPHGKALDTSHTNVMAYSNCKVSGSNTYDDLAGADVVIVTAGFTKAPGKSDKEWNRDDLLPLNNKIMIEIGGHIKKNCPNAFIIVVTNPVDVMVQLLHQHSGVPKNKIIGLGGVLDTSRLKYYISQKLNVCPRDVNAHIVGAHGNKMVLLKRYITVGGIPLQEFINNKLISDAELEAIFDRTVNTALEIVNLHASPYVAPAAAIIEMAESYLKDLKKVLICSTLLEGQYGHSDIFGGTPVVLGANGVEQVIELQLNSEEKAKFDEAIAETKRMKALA

[4] = inhibition of 3D7 malaria parasite growth – strain 3D7 (AID 2306);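 further: 0% = DMSO wells and 100% = chloroquine plus artemisinin control wells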; conditions: P. falciparum 3D7 erythrocytic growth, LDH absorbance, 72 h; at 2 µM; active compounds read high
[5] = target: Calcium-dependent protein kinase 1 (Plasmodium falciparum (isolate 3D7)) (UniProt P62344); experiment: PfCDPK1 kinase inhibitors, biochemical, TCAMS library (AID 1159585; cut-off not given, nearly all actives have IC50 up to about 0.98 µM;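 further: inhibitors leave more ATP so luminescence rises with inhibition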); conditions: recombinant PfCDPK1, Kinase-Glo ATP depletion luminescence
Calcium-dependent protein kinase 1 (Plasmodium falciparum (isolate 3D7)), sequence (P62344 whole entry, looked up): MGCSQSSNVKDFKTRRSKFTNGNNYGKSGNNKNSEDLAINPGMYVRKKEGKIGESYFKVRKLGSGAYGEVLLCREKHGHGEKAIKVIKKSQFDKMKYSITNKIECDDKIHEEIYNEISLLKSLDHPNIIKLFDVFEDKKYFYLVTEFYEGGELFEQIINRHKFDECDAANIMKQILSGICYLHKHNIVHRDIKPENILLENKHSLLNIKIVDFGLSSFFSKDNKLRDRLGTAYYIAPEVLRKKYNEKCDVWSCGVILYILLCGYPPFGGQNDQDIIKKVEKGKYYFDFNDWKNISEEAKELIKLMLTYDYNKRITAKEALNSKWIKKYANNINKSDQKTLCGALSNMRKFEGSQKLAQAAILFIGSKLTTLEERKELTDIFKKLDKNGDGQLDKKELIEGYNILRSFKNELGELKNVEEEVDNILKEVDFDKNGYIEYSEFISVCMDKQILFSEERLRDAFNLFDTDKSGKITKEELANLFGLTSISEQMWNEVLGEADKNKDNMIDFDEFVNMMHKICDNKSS

[6] = target: Plasmodium falciparum protein kinase 6 (PK6, PF3D7_1337100) (UniProt Q8IDW1); experiment: PfPK6 kinase inhibitors, biochemical, TCAMS library (AID 1159586); conditions: recombinant PfPK6, Kinase-Glo ATP depletion luminescence
Plasmodium falciparum protein kinase 6 (PK6, PF3D7_1337100), sequence (Q8IDW1 1-305): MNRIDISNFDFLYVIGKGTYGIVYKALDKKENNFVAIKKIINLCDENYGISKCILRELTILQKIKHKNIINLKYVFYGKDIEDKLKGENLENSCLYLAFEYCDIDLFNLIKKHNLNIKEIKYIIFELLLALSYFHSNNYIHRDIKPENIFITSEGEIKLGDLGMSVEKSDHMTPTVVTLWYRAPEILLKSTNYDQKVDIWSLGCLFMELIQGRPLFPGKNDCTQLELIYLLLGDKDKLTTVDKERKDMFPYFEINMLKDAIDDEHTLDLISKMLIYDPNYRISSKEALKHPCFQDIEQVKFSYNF

[7] = target: Protein kinase 7 (PK7), Plasmodium falciparum 3D7 (PF3D7_0213400) (UniProt Q7YTF7); experiment: inhibition of Plasmodium PK7 catalytic activity – biochemical, TCAMS antimalarial set, Kinase-Glo luminescence (AID 1159587); conditions: recombinant PfPK7, Kinase-Glo ATP depletion luminescence
Protein kinase 7 (PK7), Plasmodium falciparum 3D7 (PF3D7_0213400), sequence (Q7YTF7 1-343): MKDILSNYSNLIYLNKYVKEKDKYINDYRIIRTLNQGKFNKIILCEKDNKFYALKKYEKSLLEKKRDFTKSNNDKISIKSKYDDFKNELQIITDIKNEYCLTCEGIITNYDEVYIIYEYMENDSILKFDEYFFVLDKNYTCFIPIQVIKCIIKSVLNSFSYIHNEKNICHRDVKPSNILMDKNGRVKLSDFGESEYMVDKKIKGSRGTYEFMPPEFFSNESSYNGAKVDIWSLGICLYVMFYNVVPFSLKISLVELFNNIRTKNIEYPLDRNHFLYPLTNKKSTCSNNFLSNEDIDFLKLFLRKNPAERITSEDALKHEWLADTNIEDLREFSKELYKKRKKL

[8] = target: Calcium-dependent protein kinase 4 (Plasmodium falciparum (isolate 3D7)) (UniProt Q8IBS5); experiment: PfCDPK4 kinase inhibitors, biochemical, TCAMS library (AID 1159588; cut-off not given, nearly all actives have IC50 up to about 0.91 µM); conditions: recombinant PfCDPK4, Kinase-Glo ATP depletion luminescence
Calcium-dependent protein kinase 4 (Plasmodium falciparum (isolate 3D7)), sequence (Q8IBS5 whole entry, looked up): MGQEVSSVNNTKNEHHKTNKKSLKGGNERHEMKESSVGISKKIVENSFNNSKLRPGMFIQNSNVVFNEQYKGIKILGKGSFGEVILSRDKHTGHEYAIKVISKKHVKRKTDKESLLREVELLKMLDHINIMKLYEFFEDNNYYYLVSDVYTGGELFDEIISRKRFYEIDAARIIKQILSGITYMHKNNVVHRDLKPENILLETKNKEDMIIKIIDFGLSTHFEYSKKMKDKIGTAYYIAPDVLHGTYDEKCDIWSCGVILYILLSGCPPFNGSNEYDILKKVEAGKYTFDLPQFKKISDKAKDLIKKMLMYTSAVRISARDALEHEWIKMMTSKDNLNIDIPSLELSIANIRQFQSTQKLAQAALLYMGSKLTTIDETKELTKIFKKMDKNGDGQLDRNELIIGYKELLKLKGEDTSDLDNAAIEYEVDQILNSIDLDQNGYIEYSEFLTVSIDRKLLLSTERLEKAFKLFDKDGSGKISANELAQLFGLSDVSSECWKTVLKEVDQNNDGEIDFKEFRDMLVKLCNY

COc1ccc(O)cc1/C=N/Nc1ccnc2cc(Cl)ccc12
active: growth inhibition [1] 92% | growth inhibition [4] 103%
inactive: inhibition [2] -5% | inhibition [3] 3% | outcome [5] | outcome [6] | outcome [7] | outcome [8]

c1cc(CN2CCc3ccccc3CC2)cc(-c2c[nH]c3nc(NC4CCCC4)ncc23)c1
active: growth inhibition [4] 99%
inactive: growth inhibition [1] 49% | inhibition [2] 31% | inhibition [3] -3% | outcome [5] | outcome [6] | outcome [7] | outcome [8]

CCn1c(Cc2ccccc2)nnc1SCC(=O)N1c2ccccc2Sc2ccccc21
active: growth inhibition [1] 96% | growth inhibition [4] 99%
inactive: inhibition [2] -8% | inhibition [3] -1% | outcome [5] | outcome [6] | outcome [7] | outcome [8]

O=C(/C=C/c1ccc(C(F)(F)F)cc1)NCCCCCN1CCN(C(=O)Nc2ccc(F)c(Cl)c2)CC1
active: growth inhibition [4] 89%
inactive: growth inhibition [1] -6% | inhibition [2] 35% | inhibition [3] -2% | outcome [5] | outcome [6] | outcome [7] | outcome [8]

O=C(/C=C/c1ccc(Cl)c(Cl)c1)NCCCCCN1CCC(NC(=O)Nc2cc(Cl)nc(Cl)c2)CC1
inactive: growth inhibition [1] 2% | inhibition [2] 4% | inhibition [3] -8% | outcome [5] | outcome [6] | outcome [7] | outcome [8]
active: growth inhibition [4] 102%

COc1ccc2[nH]c(C(=O)Nc3cccc(-c4ccc(CN(C)C)cc4)c3)cc2c1
active: growth inhibition [4] 100%
inactive: growth inhibition [1] 34% | inhibition [2] 23% | inhibition [3] 3% | outcome [5] | outcome [6] | outcome [7] | outcome [8]

CN1CCN(C(=O)CN2CCC3(CCC2=O)NC(=O)c2ccccc2O3)CC1 (stereo not drawn)
inactive: inhibition [2] -7% | inhibition [3] 2% | outcome [5] | outcome [6] | outcome [7] | outcome [8]
active: growth inhibition [1] 98% | growth inhibition [4] 99%

Cc1c(C(=O)[C@@H]2C[C@H]2CN2CCC(N3CCCCC3)CC2)sc2ccccc12
inactive: growth inhibition [1] 19% | inhibition [2] 35% | inhibition [3] -1% | outcome [5] | outcome [6] | outcome [7] | outcome [8]
active: growth inhibition [4] 94%

COc1ccc(CCC(C)(C)NCC(O)c2cccc(C(F)(F)F)c2)cc1 (stereo not drawn)
inactive: inhibition [2] 26% | inhibition [3] 3% | outcome [5] | outcome [6] | outcome [7] | outcome [8]
active: growth inhibition [1] 98% | growth inhibition [4] 99%

FC(F)(F)c1ccc2nc(-c3ccc(-c4cccc(CNCCN5CCNCC5)c4)s3)[nH]c2c1
active: growth inhibition [4] 91%
inactive: growth inhibition [1] 39% | inhibition [2] 22% | inhibition [3] 5% | outcome [5] | outcome [6] | outcome [7] | outcome [8]

COc1ccc(CCc2ccc(-c3c(C)[nH]c(C)c(Cl)c3=O)cc2)cc1
active: growth inhibition [1] 97% | growth inhibition [4] 98%
inactive: inhibition [2] -3% | inhibition [3] 3% | outcome [5] | outcome [6] | outcome [7] | outcome [8]

CC(=O)c1ccc(NC(=O)NNC(=O)c2ccc(CCN3CCC(c4nc(COCC(F)(F)F)c(-c5ccc(F)cc5)o4)CC3)cc2)cc1
inactive: growth inhibition [1] 27% | inhibition [2] 17% | inhibition [3] -10% | outcome [5] | outcome [6] | outcome [7] | outcome [8]
active: growth inhibition [4] 96%

O=C(/C=C/c1ccc(Cl)c(Cl)c1)NCCCCCCN1CCCN(C(=O)Nc2cc(Cl)cc(Cl)c2)CC1
active: growth inhibition [4] 98%
inactive: growth inhibition [1] 2% | inhibition [2] 26% | inhibition [3] -3% | outcome [5] | outcome [6] | outcome [7] | outcome [8]

O=C(/C=C/c1ccc(Cl)c(Cl)c1)N1CCC(CN2CCC(c3c[nH]c4ncccc34)CC2)CC1
active: growth inhibition [4] 84%
inactive: growth inhibition [1] 20% | inhibition [2] 38% | inhibition [3] -1% | outcome [5] | outcome [6] | outcome [7] | outcome [8]

Cc1cc(NN=CC=Cc2ccccc2)c2cc(F)ccc2n1
inactive: growth inhibition [1] 36% | inhibition [2] 8% | inhibition [3] -2% | outcome [5] | outcome [6] | outcome [7] | outcome [8]
active: growth inhibition [4] 101%

COc1ccc2cc(C(=O)Nc3ccc4c(c3)CCN(C3CCC3)CC4)ccc2c1
active: growth inhibition [4] 101%
inactive: growth inhibition [1] 9% | inhibition [2] 34% | inhibition [3] 2% | outcome [5] | outcome [6] | outcome [7] | outcome [8]

CN(C)C(=O)c1ccc(CN(Cc2cccc(OC(C)(C)C)c2)Cc2ccc3c(c2)OCCO3)cc1
active: growth inhibition [1] 96% | growth inhibition [4] 96%
inactive: inhibition [2] 0% | inhibition [3] -2% | outcome [5] | outcome [6] | outcome [7] | outcome [8]

CN1CCCC1CCNCc1cccc(-c2cnc(N3CCCC(C)(C)C3)nc2)c1 (stereo not drawn)
active: growth inhibition [1] 95% | inhibition [2] 99% | growth inhibition [4] 98%
inactive: inhibition [3] 5% | outcome [5] | outcome [6] | outcome [7] | outcome [8]

Cc1ccccc1Nc1nc(Nc2ccccc2)c2ccccc2n1
active: growth inhibition [4] 103%
inactive: growth inhibition [1] 21% | inhibition [2] 19% | inhibition [3] -8% | outcome [5] | outcome [6] | outcome [7] | outcome [8]

COc1ccc(-c2nonc2NC(=O)c2ccc(C(C)(C)C)cc2)cc1OC
inactive: inhibition [2] -3% | inhibition [3] -2% | outcome [5] | outcome [6] | outcome [7] | outcome [8]
active: growth inhibition [1] 73% | growth inhibition [4] 99%

COc1ccc(C(C)Nc2nc(N)c3cc(OC)c(OC)cc3n2)cc1 (stereo not drawn)
active: growth inhibition [4] 101%
inactive: growth inhibition [1] 28% | inhibition [2] 23% | inhibition [3] -2% | outcome [5] | outcome [6] | outcome [7] | outcome [8]

O=C(CCC1CCCCC1)NCCNc1cccc2ccccc12
active: growth inhibition [1] 57% | growth inhibition [4] 90%
inactive: inhibition [2] 7% | inhibition [3] -1% | outcome [5] | outcome [6] | outcome [7] | outcome [8]

CN(C)c1cccc2c1nc(-c1ccc3c(c1)CCO3)n2CCNCc1ccccc1
inactive: inhibition [2] 6% | inhibition [3] 0% | outcome [5] | outcome [6] | outcome [7] | outcome [8]
active: growth inhibition [1] 85% | growth inhibition [4] 99%

Nc1nc2c(ncn2OC[C@H](CO)OCP(=O)(O)O)c(=O)[nH]1
active: growth inhibition [1] 61% | growth inhibition [4] 94%
inactive: inhibition [2] 5% | inhibition [3] -4% | outcome [5] | outcome [6] | outcome [7] | outcome [8]

Cc1cccc2[nH]c(-c3ccc(-c4cccc(CN5CCCC(N)C5)c4)s3)nc12 (stereo not drawn)
active: growth inhibition [1] 94% | growth inhibition [4] 100%
inactive: inhibition [2] 17% | inhibition [3] 4% | outcome [5] | outcome [6] | outcome [7] | outcome [8]

COc1ccc2nc(C)cc(NCc3ccc4ccccc4c3)c2c1
active: growth inhibition [1] 75% | growth inhibition [4] 101%
inactive: inhibition [2] 21% | inhibition [3] -1% | outcome [5] | outcome [6] | outcome [7] | outcome [8]

Cc1ccc2c(c1)nc(N)n2C[C@H](O)c1ccccc1
inactive: inhibition [2] -3% | inhibition [3] 7% | outcome [5] | outcome [6] | outcome [7] | outcome [8]
active: growth inhibition [1] 74% | growth inhibition [4] 100%

C[C@@H]1CN(c2ccc3occ(C(=O)Nc4ccc(-c5ccncc5)c(Cl)c4)c3c2)C[C@H](C)N1C
active: growth inhibition [1] 96% | growth inhibition [4] 100%
inactive: inhibition [2] 14% | inhibition [3] -4% | outcome [5] | outcome [6] | outcome [7] | outcome [8]

CN(C)CCC1CCCc2ccc(NC(=O)Nc3cccc(Cl)c3Cl)cc21 (stereo not drawn)
active: growth inhibition [4] 93%
inactive: growth inhibition [1] 11% | inhibition [2] 44% | inhibition [3] 5% | outcome [5] | outcome [6] | outcome [7] | outcome [8]

COc1cccc(CNC[C@@H](O)[C@H](Cc2ccccc2)NC(=O)c2cc(NC(C)C)cc(N3CCCCS3(=O)=O)c2)c1
inactive: inhibition [2] 1% | inhibition [3] 1% | outcome [5] | outcome [6] | outcome [7] | outcome [8]
active: growth inhibition [1] 97% | growth inhibition [4] 89%

COc1cc(NCC(O)CNc2cc(Cl)nc3ccccc23)nc2ccccc12 (stereo not drawn)
inactive: inhibition [2] 17% | inhibition [3] -2% | outcome [5] | outcome [6] | outcome [7] | outcome [8]
active: growth inhibition [1] 99% | growth inhibition [4] 99%

COc1cc(C=CC(=O)N2CCN(Cc3cccc(C)c3)CC2)ccc1OCc1c(C)noc1C
inactive: inhibition [2] 8% | inhibition [3] -4% | outcome [5] | outcome [6] | outcome [7] | outcome [8]
active: growth inhibition [1] 95% | growth inhibition [4] 86%

N#Cc1ccc(OCCN(Cc2ccccc2C(F)(F)F)c2ccc(C#N)c(C(F)(F)F)c2)cc1
active: growth inhibition [1] 84% | inhibition [2] 69% | growth inhibition [4] 101%
inactive: inhibition [3] 1% | outcome [5] | outcome [6] | outcome [7] | outcome [8]

Nc1c(Cl)cc(C(O)CNCCCCCOCCc2ccc3occc3c2)cc1Cl (stereo not drawn)
inactive: inhibition [2] -2% | inhibition [3] -1% | outcome [5] | outcome [6] | outcome [7] | outcome [8]
active: growth inhibition [1] 74% | growth inhibition [4] 99%

O=C(Nc1cccc2ccccc12)N1CCC(NS(=O)(=O)c2cccc(C(F)(F)F)c2)CC1
active: growth inhibition [4] 95%
inactive: growth inhibition [1] 1% | inhibition [2] -5% | inhibition [3] -1% | outcome [5] | outcome [6] | outcome [7] | outcome [8]

O=S1(=O)NC2(CCN(CCc3ccc(Cl)cc3)CC2)Nc2cc(F)cc(F)c21
inactive: growth inhibition [1] 5% | inhibition [2] 7% | inhibition [3] -1% | outcome [5] | outcome [6] | outcome [7] | outcome [8]
active: growth inhibition [4] 86%

O=C(NC1CCCCC1)c1ccc(O)c(-c2cccc(C(F)(F)F)c2)c1
active: growth inhibition [1] 87% | growth inhibition [4] 97%
inactive: inhibition [2] 8% | inhibition [3] 0% | outcome [5] | outcome [6] | outcome [7] | outcome [8]

CC(C)Cn1c(Sc2ccc(C#N)c([N+](=O)[O-])c2)nnc1-c1ccccc1Cl
inactive: growth inhibition [1] 46% | inhibition [2] 18% | inhibition [3] 2% | outcome [5] | outcome [6] | outcome [7] | outcome [8]
active: growth inhibition [4] 93%

CC(=O)c1ccc2cc(C(=O)NC3CCC(CCN4CCc5ccc(-c6noc(C)n6)cc5CC4)CC3)[nH]c2c1 (stereo not drawn)
active: growth inhibition [4] 81%
inactive: growth inhibition [1] 45% | inhibition [2] 28% | inhibition [3] 0% | outcome [5] | outcome [6] | outcome [7] | outcome [8]

O=C(Nc1ccc(F)cc1)NC1CCN(c2ccnc3ccccc23)C1 (stereo not drawn)
inactive: growth inhibition [1] 2% | inhibition [2] 9% | inhibition [3] -2% | outcome [5] | outcome [6] | outcome [7] | outcome [8]
active: growth inhibition [4] 92%

Cc1cnc(C(=O)Nc2cccc(-c3cccc(-c4nc5ccc(F)cc5[nH]4)c3)c2)cn1
inactive: growth inhibition [1] 24% | inhibition [2] 25% | inhibition [3] -1% | outcome [5] | outcome [6] | outcome [7] | outcome [8]
active: growth inhibition [4] 99%
